This is a sample that favours compounds with a hit; in the whole collection about 17% have one here.
HepG2 viability: qHTS for Inhibitors of TGF-b: Cytotox Counterscreen; HepG2 CAGA-GFP viability, ATP luminescence, 18 h; Potency, µM (series often up to 46.1 µM), for inactives: at the highest dose activity change, negative = cytotoxicity, usual class: cytotoxic; 410,000 compounds, 0.76% hits; AID 588856, 2011
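CellTiter-Glo luminescence gave cytotoxicity after 18 hours at 37 degrees C. The cells were HepG2 CAGA-GFP in 1% FBS DMEM, stimulated with 500 pg/mL TGF-beta after compound addition. %Activity was normalised to no-cell wells (complete cell-killing) and DMSO (no toxicity), and curves were fitted and classified.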
HT1080 IDH1KD tx: qHTS for induction of synthetic lethality in tumor cells producing 2HG: qHTS for the HT-1080-IDH1KD cell line; HT-1080 IDH1 knockdown viability, ATP luminescence, 48 h; Potency, µM (titrated, usually from 46.1 µM), for the others: at the highest dose activity, negative = toxicity, usual class: cytotoxic; 360,000 compounds, 2% hits; AID 686971, 2013;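 further: 0% = DMSO wells and -100% = cell-free medium wells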
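After a 2 h attachment period, IDH1KD HT-1080 cells took pin-transferred compound for 48 h at 37 °C; ATP-based luminescence after 10 min room-temperature reagent incubation reported viability.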
TGFb inhibitor: qHTS for Inhibitors of TGF-b; 410,000 compounds, 1.2% hits; Potency, µM (doses to about 46.1 µM), inactives show at the top dose activity, negative = inhibition, actives largely listed as inhibitors; AID 588855, 2011; HepG2 CAGA-GFP TGF-b/SMAD3 reporter, GFP fluorescence, 18 h; TGF-beta stimulated, 500 pg/mL final; further: on the % scale 0 is the no-effect control and ±100 the full control effect; nearly all actives have a fitted effect of over 65% in size
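Per well, imaged GFP fluorescence of HEPG2 CAGA-GFP cells gives the signal; cells get compound, then TGF-beta (500 pg/mL final), 18 h at 37 degrees C; %Activity versus -TGF-beta and +DMSO controls.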
DT40 TDP1 no CPT: qHTS for Inhibitors of human tyrosyl-DNA phosphodiesterase 1 (TDP1): qHTS in cells in absence of CPT. DT40 Tdp1-/- hTDP1 cells, no CPT, ATP luminescence, 48 h. Potency, µM (highest dose often 46.2 µM), inactives show top-dose activity change, negative = growth inhibition, hits mostly inhibitors. 420,000 compounds, 15% hits. AID 686978, 2013; further: on the % scale 0 is the no-effect control and ±100 the full control effect; nearly all actives have a fitted effect of over 55% in size
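Chicken DT40 Tdp1-/- cells complemented with human TDP1, screened without camptothecin (DMSO vehicle only), 400 cells/well. Compounds pin-transferred, cells incubated at 37 °C for at least 48 hr. Growth read as ATP-dependent luminescence (CellTiter-Glo, 30 min at RT).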
HT1080NT lethal: qHTS for induction of synthetic lethality in tumor cells producing 2HG: qHTS for the HT-1080-NT fibrosarcoma cell line | HT-1080-NT fibrosarcoma viability, CellTiter-Glo ATP luminescence, 48 h | Potency, µM (titrated, usually from 46.1 µM), inactives show top-dose activity, negative = less viability, most hits filed as cytotoxic | 360,000 compounds, 1.6% hits | AID 686970, 2013;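 further: NT is the 2HG producing partner of a matched IDH1 knockdown line; 0% = DMSO-treated cells and -100% = media-only wells without cells; nearly all actives have a fitted effect of over 55% in size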
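Fibrosarcoma NT cells, 750 per well in 5% FBS RPMI, were exposed to compound for 48 hours. Viability: CellTiter-Glo luminescence.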
DT40 TDP1 CPT: qHTS for Inhibitors of human tyrosyl-DNA phosphodiesterase 1 (TDP1): qHTS in cells in presence of CPT. chicken DT40 Tdp1-/-;hTDP1 cells + 20 nM CPT, ATP luminescence, 48 h. Potency, µM (series often up to 46.2 µM), inactives show top-dose activity change, negative = growth inhibition, actives largely listed as inhibitors. 420,000 compounds, 12% hits. AID 686979, 2013; further: on the % scale 0 is the no-effect control and ±100 the full control effect; nearly all actives have a fitted effect of over 55% in size
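Chicken DT40 Tdp1-/- cells complemented with human TDP1, 400 cells/well, exposed to compounds plus 20 nM camptothecin for at least 48 h at 37 C; viability read as ATP content by CellTiter-Glo luminescence.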
* = called active by the depositor; ? = inconclusive; nt = not tested or not shown; ! = a repeat was not active; [ ] = remark or other dose. The call rests on the fitted dose curve; in most records, active means well fitted curve in the direction sought with a large enough effect; inconclusive means small, poorly fitted or top-dose-only effect, or another doubt; inactive means no such curve, though single readings can be large; an effect the other way counts as inactive or inconclusive. Potency means the concentration at half of the fitted maximal effect.

SMILES | HepG2 viability | HT1080 IDH1KD tx | TGFb inhibitor | DT40 TDP1 no CPT | HT1080NT lethal | DT40 TDP1 CPT
CCCCOP(=O)(c1ccc(N(C)C)cc1)C(O)c1c(Cl)cccc1Cl (configuration not stated) | -24.5% | -22.8% | -11.2% | ? | -21.2% | ?
CC1(C)C(C(=O)N2CCN(c3ccc(Cl)cc3)CC2)C1(C)C | -23.2% | -9.4% | -17.4% | 18.4µM* | -1.9% | ?
COc1ccccc1CCNC1CCC(C(C)(C)C)CC1 (configuration not stated) | -45.9% | ? | -3.3% | 20.6µM* | ? | ?
Cc1ccc(/C=C2/C(=O)NC(=O)N(CC3CCCO3)C2=O)s1 (configuration not stated) | 0.4% | 8.1% | 5.0% | ? | 3.0% | -26.6%
CC(C)(C)c1o[nH]c(=O)c1C[C@H](N)C(=O)O | nt | nt | nt | -4.7% | nt | 5.5%
COC(=O)COc1cc(Cl)c(Cl)cc1Cl | nt | nt | nt | 4.7% | nt | 16.6%
O=c1[nH]c(=S)n(C2CCCCC2)c(O)c1C=NCCN1CCOCC1 | 116.8% | -6.5% | 19.8% | 0.4% | -4.2% | -3.6%
CC(N)C(=O)NC1C2C(=C(O)CC(O)C2O)C(=O)OC1(C)C(Cl)Cl (configuration not stated) | -3.6% | 0.92µM* | ? | 0.164µM* | ? | 0.184µM*
O=[N+]([O-])c1cc(I)c(O)c(I)c1 | nt | nt | nt | ? | nt | 7.8%
O=c1c2ccccc2nc(-c2ccccc2F)n1-c1ccccc1 | -19.1% | -11.6% | 2.3% | 7.31µM* | 3.7% | ?
NC(=O)Cn1cc(C(=O)c2ccccc2)c2ccccc21 | -11.5% | 27.1% | 1.3% | -0.2% | 14.2% | 20.5%
CC1CCC(NC(=O)c2cc3c(=O)n(C)c4ccccc4c3n2C)CC1 (configuration not stated) | -14.4% | -2.8% | -0.4% | ? | 4.0% | 9.2µM*
COc1ccccc1CC(=O)Nc1ccc2c(c1)OC1(CCCC1)O2 | -4.8% | -12.0% | 2.9% | ? | -6.8% | ?
CCOc1ccc2nc(NC(=O)c3cccn(Cc4ccccc4)c3=O)sc2c1 | -9.6% | nt | ? | ? | nt | ?
c1ccc(CNc2c3c(nc4ccccc24)CCC3)cc1 | -28.5% | ? | ? | 14.6µM* | ? | ?
CC(=O)c1ccc(NC(=O)c2sc3nc4c(cc3c2N)N2CCC4CC2)cc1 | -39.6% | nt | 1.5% | nt | nt | nt
CC[C@]1(O)CC[C@H]2[C@@H]3CCC4=CCCC[C@@H]4[C@H]3CC[C@@]21C | nt | nt | nt | 5.31µM* | nt | 7.5µM*
CC(C)(C)c1ccc(OCC(=O)Nc2ccc(Cl)cc2C(=O)c2ccccc2)cc1 | -17.1% | nt | -17.8% | -78.2% | nt | ?
NC(Cc1ccccc1)c1nc(-c2ccccc2)no1 (configuration not stated) | -3.3% | 13.5% | -2.4% | 2.6% | 1.1% | -12.4%
Cc1ccc(NC2=NCCCS2)c(C)c1C | -28.3% | -13.6% | 4.5% | ? | -4.2% | -9.1%
COc1ccc(C(c2nnnn2-c2ccc3c(c2)OCCO3)N2CCC3(CC2)C(=O)NCN3c2ccccc2)cc1 (configuration not stated) | -1.7% | ? | ? | 25.9µM* | -28.2% | ?
Cc1ccnc(NS(=O)(=O)c2ccc(N=Cc3c(O)n(C)c(=O)n(C)c3=O)cc2)n1 | 6.9% | 2.6% | -27.1% | 5.2% | 11.2% | 0.3%
COC(=O)C1=C(c2ccccc2)C[C@@H]2CC[C@H]1N2C(=O)NCCCOC(C)C | 18.9% | 11.4% | 9.5% | -7.8% | 17.9% | 2.0%
CCON=O | nt | nt | nt | ? | nt | 0.0944µM*
CCOc1ccc(NC(=O)Cn2cc(C(=O)c3ccccc3)c3ccccc32)cc1 | -28.9% | nt | ? | ? | nt | -29.4%
SMILES | HepG2 viability | HT1080 IDH1KD tx | TGFb inhibitor | DT40 TDP1 no CPT | HT1080NT lethal | DT40 TDP1 CPT
CC(C)CCOP(=O)(c1ccc(N(C)C)cc1)C(O)c1ccc(Cl)cc1Cl (configuration not stated) | -169.7% | 16.4µM* | ? | 20.6µM* | 23.1µM* | 16.4µM*
Cn1c(=O)c2c(nc(N/N=C/c3c(O)n(C4CCCCC4)c(=S)[nH]c3=O)n2C)n(C)c1=O | -13.3% | -20.4% | ? | ? | -18.3% | ?
CCCCNCc1cc(Cl)c(OCCC)c(OCC)c1 | -33.8% | ? | -7.0% | ? | ? | ?
CN(C)Cc1c[nH]c2ccccc12 | -18.0% | 2.2% | -21.4% | 13µM*! | -2.3% | 11.6µM*
CC(C)Cc1nc(N2CCNCC2)c(C#N)c2c1CCC2 | 12.9% | -1.6% | 17.2% | 18.4µM* | 1.5% | ?
COc1ccc(-c2n(-c3ccccn3)c3ccccc3[n+]2-c2ccccn2)cc1 | 9.5% | 2.1% | 10.6% | 13µM* | 8.0% | 13µM*
O=C(Cc1cc(=O)[nH][nH]1)N/N=C/c1cccc2ccccc12 | 4.5% | -3.1% | 6.0% | 3.0% | 0.5% | ?
COC(=O)CCCC(NC(=S)N1CC2C[C@@H](C1)Cn1c2cccc1=O)C(=O)OC (some centres not stated) | 9.3% | 15.8% | 12.7% | 18.0% | 15.2% | -0.2%
CCN(C[C@H]1N[C@@](CC)(C(=O)OC)[C@H]2C(=O)N(Cc3ccccc3)C(=O)[C@@H]12)C(=O)Nc1ccc(Cl)cc1 | -18.8% | -23.3% | -40.5% | 20.6µM* | 0.2% | ?
CCOC(=O)c1ccc(CNCc2ccc(Br)cc2)cc1 | 4.3% | -3.3% | -16.1% | ? | -9.9% | ?
O=C(Cc1ccc(Cl)c(Cl)c1)N1CCCCC1CN1CCCC1 (configuration not stated) | nt | nt | nt | -15.6% | nt | -36.3%
COC1=CC(=O)O[C@@H](/C=C/c2ccccc2)C1 | 0.0% | 17.2% | -14.1% | -12.0% | 32.2% | -5.2%
Cc1ccc(N)cc1N | -22.5% | 1.9% | 7.5% | 6.0% | 24.2% | 3.9%
CCOP(=O)(NC(C)C)Oc1ccc(SC)c(C)c1 (configuration not stated) | -25.6% | 5.9% | -0.2% | 21.7µM*! | 9.4% | 21.7µM*
